Measured values as given in PubChem BioAssay (NCATS).
“And” between values parts separate entries of the source, which are not always exact repeats. Equal values may be shown once. Inconclusive results are not listed. Some structures have more than one record in an assay (separate samples or runs), and their calls can disagree. The source made the active and inactive calls. Unless noted, calls come from the whole dose curve; as a rule, active = well fitted curve in the direction sought with a large enough effect; inconclusive = small, poorly fitted or top-dose-only effect, or another doubt; inactive = no such curve, though single readings can be large; an effect the other way counts as inactive or inconclusive.

Tests used:
[1] = qHTS profiling of the MIPE4 collection as inhibitors of Plasmodium falciparum (3D7) proliferation (AID 743344; call rule not given here;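 note: scaled between DMSO vehicle wells and 0.29 µM artemisinin as full inhibition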); conditions: P. falciparum 3D7 in erythrocytes, SYBR Green DNA fluorescence, 72 h; at 28.5 µM unless noted
How it was run: (§1)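 Parasite DNA was quantified by SYBR Green I fluorescence (ex 485, em 535 nm) after overnight lysis in saponin/Triton buffer at room temperature. Cultures at 0.3% parasitemia and 2.5% hematocrit were first exposed to compound for 72 h at 37 C; signals were normalised to artemisinin (0.29 uM) and vehicle wells.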

[2] = qHTS profiling of the MIPE4 collection as inhibitors of Plasmodium falciparum (DD2) proliferation (AID 743345; call rule not given here); conditions: P. falciparum Dd2 in erythrocytes, SYBR Green DNA, 72 h; at 28.5 µM unless noted
How it was run: as §1

[3] = qHTS profiling of the MIPE4 collection as inhibitors of Plasmodium falciparum (DD2) proliferation (Rep 2) (AID 743346; call rule not given here); conditions: P. falciparum Dd2 in erythrocytes, SYBR Green DNA, 72 h; at 28.5 µM unless noted
How it was run: as §1

[4] = qHTS profiling of the MIPE4 collection as inhibitors of Plasmodium falciparum (HB3) proliferation (AID 743347; call rule not given here;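 note: plate controls were DMSO vehicle wells for no effect and artemisinin wells for full effect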); conditions: P. falciparum HB3 in erythrocytes, SYBR Green DNA, 72 h; at 28.5 µM unless noted
How it was run: as §1

[5] = High-throughput drug toxicity screening in the BPDCN cell line Gen2.2 (AID 1224824; call rule not given here;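 note: cells exposed to compounds for 48 h before reading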); conditions: Gen2.2 BPDCN cells; at 45.8 µM (top of the series) unless noted
How it was run: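 Gen2.2, 500 cells/well, phenol red-free RPMI/10% FBS/Pen-Strep; 48 h cpd, 37 °C/5% CO2; CTG lum, 15 min RT. Norm: DMSO = 100%, bortezomib 9.2 uM final = 0%.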

[6] = High-throughput drug toxicity screening in the BPDCN cell line Cal-1 (AID 1224825; call rule not given here); conditions: Cal-1 BPDCN cell viability, qHTS; at 45.8 µM (top of the series) unless noted
How it was run: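 CellTiter-Glo luminescence after 48 h compound exposure; percent activity scaled with DMSO as 100% and bortezomib (9.2 uM final) as 0%. Cal-1 cells seeded at 500/well in RPMI, 10% FBS, no phenol red.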

[7] = qHTS assay for measurement of the activity of small molecule inhibitors on Zika virus induced Caspase-3 activity in human iPSC derived neural progenitor cells (hNPCs) (AID 1224857); note: nearly all actives have a fitted effect of over 65% in size; note: potency is the fitted concentration of half-maximal effect
How it was run: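 Pretreat hNPCs with compound 1 h; infect ZIKV 2 FFU/cell; 6 h 37 C, 5% CO2; Caspase-Glo 3/7, 30 min RT; luminescence; normalize to no-virus and virus-only wells.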

[8] = qHTS assay for measurement of the activity of small molecule inhibitors on Zika virus induced Caspase-3 activity in human astrocytoma cells (AID 1224859); note: potency is the fitted concentration of half-maximal effect
How it was run: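 Human SNB-19 astrocytoma cells in RPMI 1640 with 10% FBS receive compound one hour ahead of Zika virus at 2 FFU/cell. After 6 h infection, caspase-3/7 activity is detected by Caspase-Glo luminescence.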

[9] = qHTS Screen of the MIPE 4.0 Collection Against Ewings Sarcoma (RDES) (AID 1259252); note: nearly all actives have a fitted effect of over 35% in size; note: potency is the fitted concentration of half-maximal effect
How it was run: (§2)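 Dose series incubated 48 h with cells in RPMI plus 5% FBS, glutamine and penicillin/streptomycin; cell viability then quantified via CellTiter-Glo.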

[10] = qHTS Screen of the MIPE 4.0 Collection Against Ewings Sarcoma (EW8) (AID 1259255);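 note: 100% = DMSO-treated cells and 0% = medium-only wells without cells; nearly all actives have a fitted effect of over 35% in size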
How it was run: as §2

[11] = qHTS Screen of the MIPE 4.0 Collection Against Ewings Sarcoma (TC32) (AID 1259256); note: nearly all actives have a fitted effect of over 45% in size; note: potency is the fitted concentration of half-maximal effect
How it was run: as §2

[12] = qHTS assay to identify small molecule inhibitors of chordoma cells - UCH-1 (AID 1259355); note: nearly all actives have a fitted effect of over 55% in size; note: potency is the fitted concentration of half-maximal effect
How it was run: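 Screening used approved and investigational drugs in 15-point titration against 800 seeded cells per well. A fixed combination of auranofin with camptothecin, doxorubicin, rubitecan and topotecan followed compound addition, and growth was scored by CellTiter-Glo after 48hr.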

[13] = qHTS assay to identify small molecule inhibitors of chordoma cells - UCH-2 (AID 1259356); note: % is set by controls: 0 for no effect and ±100 for the full control effect
[14] = molecular target: Hexokinase-4 (Homo sapiens) + Glucokinase regulatory protein (Homo sapiens) (UniProt P35557+Q14397); test: qHTS assay for inhibitors of recombinant human GCK-GKRP interaction: HTRF assay (AID 743207);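 note: 0% = DMSO with GCK present and -100% = DMSO wells lacking GCK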
Sequence of Hexokinase-4 (Homo sapiens) + Glucokinase regulatory protein (Homo sapiens) (P35557 whole entry, looked up): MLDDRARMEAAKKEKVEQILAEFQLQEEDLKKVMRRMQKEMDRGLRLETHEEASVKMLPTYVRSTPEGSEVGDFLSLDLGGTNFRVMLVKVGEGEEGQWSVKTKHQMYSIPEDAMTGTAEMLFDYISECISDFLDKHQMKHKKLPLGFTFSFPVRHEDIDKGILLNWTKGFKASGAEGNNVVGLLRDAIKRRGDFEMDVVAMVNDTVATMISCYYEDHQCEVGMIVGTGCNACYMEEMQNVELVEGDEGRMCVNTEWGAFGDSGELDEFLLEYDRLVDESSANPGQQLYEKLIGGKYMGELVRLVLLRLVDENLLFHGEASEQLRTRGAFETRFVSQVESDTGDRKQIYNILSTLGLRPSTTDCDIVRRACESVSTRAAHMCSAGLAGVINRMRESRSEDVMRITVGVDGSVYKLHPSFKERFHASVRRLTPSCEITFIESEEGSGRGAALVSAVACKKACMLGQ
Sequence of Hexokinase-4 (Homo sapiens) + Glucokinase regulatory protein (Homo sapiens) (Q14397 whole entry, looked up): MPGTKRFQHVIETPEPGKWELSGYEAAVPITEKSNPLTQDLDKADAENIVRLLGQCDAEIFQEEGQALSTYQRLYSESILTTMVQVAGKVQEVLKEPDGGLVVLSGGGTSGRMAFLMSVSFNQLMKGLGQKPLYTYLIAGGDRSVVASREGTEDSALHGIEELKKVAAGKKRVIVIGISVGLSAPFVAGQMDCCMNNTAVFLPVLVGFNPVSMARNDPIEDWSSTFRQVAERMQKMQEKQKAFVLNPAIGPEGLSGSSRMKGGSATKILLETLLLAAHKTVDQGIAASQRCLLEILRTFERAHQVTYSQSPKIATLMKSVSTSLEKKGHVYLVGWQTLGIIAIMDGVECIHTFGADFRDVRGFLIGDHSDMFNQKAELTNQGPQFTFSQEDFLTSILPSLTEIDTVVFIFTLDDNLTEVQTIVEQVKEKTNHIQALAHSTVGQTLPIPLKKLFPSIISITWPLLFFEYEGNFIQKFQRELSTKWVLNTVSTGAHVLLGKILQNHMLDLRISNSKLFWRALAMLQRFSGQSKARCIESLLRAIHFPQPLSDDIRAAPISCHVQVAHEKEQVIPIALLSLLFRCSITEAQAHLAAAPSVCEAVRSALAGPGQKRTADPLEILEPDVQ
How it was run: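 Steps: dispense GCK–GKRP complex (5 nM each, GST- and FLAG-tagged) with 2 uM S6P; pin in compounds; add XL665/Eu-cryptate-labelled antibodies; incubate 60 min at room temperature; read time-resolved FRET at 665 and 615 nm.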

[15] = qHTS Assay for Identifying Gametocytocidal Compounds (AID 743244);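 note: % is set by controls: 0 for no effect and ±100 for the full control effect; actives lower the fluorescent signal which means gametocytes are killed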; conditions: P. falciparum 3D7 stage III-V gametocytes, alamarBlue, 72 h; max response: stronger effect = lower value
How it was run: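 Compounds are pinned into medium, gametocytes (stage III–V, 3D7, 20,000 cells/well) added, and plates held 72 h at 37 °C in 5% CO2. AlamarBlue follows for 24 h before fluorescence reading.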

[16] = qHTS assay for cell viability of HEK293 cells (AID 743288); conditions: ATP luminescence (CellTiter-Glo), 18 h; max response: stronger effect = lower value; note: nearly all actives have a fitted effect of over 50% in size; note: potency is the fitted concentration of half-maximal effect; for max response: % is set by controls: 0 for no effect and ±100 for the full control effect
How it was run: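 Quantitative high-throughput screen: compounds were pinned onto parental HEK293 cells (2,000 per well) after a minimum 5 h settling at 37 C, incubated 18 h at 37 C, and intracellular ATP measured by luciferase luminescence.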

[17] = qHTS Screen of the MIPE 4.0 Collection Against Ewings Sarcoma (TC71) (AID 1259253); note: nearly all actives have a fitted effect of over 40% in size; note: potency is the fitted concentration of half-maximal effect
How it was run: as §2

Row | SMILES | parasite growth, % of DMSO control [1] | parasite growth remaining, % of DMSO control (lower = more inhibition) [2] | parasite growth, % of control (lower = inhibition) [3] | growth, % of control [4] | cell viability, % of control (lower = more cytotoxic) [5] | viability (% of control) [6] | Potency [7] | Potency [8] | Potency [9] | Potency [10] | Potency [11] | Potency [12] | outcome [13] | Potency [14] | max response [15] | Potency [16] | Potency [17] | max response [16]
1 | CC(=O)OCC(CCn1cnc2cnc(N)nc21)COC(C)=O | 99.1% | 136% | 91.8% | 98.2% | 153% | 106% | inactive | inactive | inactive | inactive | inactive | inactive | inactive | – | – | – | – | –
2 | NCCc1cnc[nH]1 | 95.8% | 101% | 109% | 108% | 166% | 99.6% | inactive | inactive | 5.9 µM (active) | – | inactive | inactive | inactive | inactive | 8.45% (inactive) and 33% (inactive) | – | – | –
3 | O=C(Nc1ccc([N+](=O)[O-])cc1Cl)c1cc(Cl)ccc1O | 5.14% | 6.45% | 6.93% | 3.45% | 10.1% | 20.3% | inactive and 1.05 µM (active) | 2.82 µM (active) and 1.18 µM (active) and 1 µM (active) | 16.6 µM (active) | – | 1.32 µM (active) | 3.98 µM (active) | – | inactive | – | 7.08 µM (active) | 1.32 µM (active) | –
4 | CCOC(=O)C(C)(C)Oc1ccc(Cl)cc1 | 92.7% | 103% | 78% | 104% | 163% | 22.1% | inactive | inactive | inactive | – | inactive | inactive | inactive | inactive | – | – | – | -5.02% (inactive)
5 | CN1CCC(=C2c3ccccc3CC(=O)c3sccc32)CC1 | 13.6% | 55.5% | 40.5% | 12.6% | 14.3% | 23.6% | inactive | inactive | 11.8 µM (active) | – | 16.6 µM (active) | inactive | inactive | inactive | – | – | 13.2 µM (active) | –
6 | Nc1ccn([C@H]2CC[C@@H](CO)O2)c(=O)n1 | 114% | 115% | 74.1% | 176% | 251% | 102% | inactive | inactive | inactive | – | inactive | – | – | inactive | – | – | inactive | 3.55% (inactive) and 2.55% (inactive)
7 | CC(C)C(=O)Nc1ccc([N+](=O)[O-])c(C(F)(F)F)c1 | – | – | – | – | 58% | 5.71% | inactive | inactive | 7.43 µM (active) | – | 13.2 µM (active) | inactive | inactive | inactive | -7.87% (inactive) and -5.86% (inactive) | – | 10.5 µM (active) | -5.73% (inactive) and -15.5% (inactive)
8 | COc1cc2nc(N3CCN(C(=O)C4COc5ccccc5O4)CC3)nc(N)c2cc1OC (configuration not stated) | 5.44% | 9.25% | 11.1% | 2.34% | 14.1% | 8.05% | inactive | inactive | inactive | – | – | inactive | inactive | inactive | – | – | 16.6 µM (active) | –
